# Laboratory results reported in PubChem BioAssay.
# Activity calls are given as the source filed them.
# What was measured:
# [1] = tested on: PRMT1 (protein arginine N-methyltransferase 1); experiment: small molecules binding arginine methyltransferase PRMT1 – biochemical, small-molecule microarray, 635 nm fluorescence, primary screen (AID 1088); details: higher = more signal;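 also: binding of Prmt1 protein to compounds spotted on small-molecule microarray slides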
# [2] = growth effects on S. cerevisiae YJM789 – YJM789 clinical isolate, OD600, 24 h, basal, primary screen (AID 1089); details: higher = more signal, called active from +8 up or from −8 down;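 also: growth of clinical yeast isolate S. cerevisiae YJM 789 seeded 1000 cells per well; test concentration not given here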
# [3] = S. pombe growth modifiers, basal conditions – strain 972, OD600, 24 h, no modulator, primary screen (AID 1090);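 also: basal condition with compound alone and no growth modifier present; test concentration not given here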; details: S. pombe 972 growth, higher = more signal, called active from +8 up or from −8 down
# [4] = budding yeast growth modifiers under rapamycin – strain BY4716, OD600, 96 h, primary screen (AID 1091); also: test concentration not given here; details: S. cerevisiae BY4716 + rapamycin, higher = more signal, called active from +8 up or from −8 down
# [5] = biological target: Torsin-1A-interacting protein 2 (Homo sapiens) (UniProt Q8NFQ8); experiment: small molecules binding lysate-expressed LULL1 – cell lysate, human LULL1 lysate, 635/667 nm fluorescence, primary screen (AID 1092); details: small-molecule microarray, hLULL1 lysate binding, 635 nm fluorescence; higher = more signal;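 also: probe is lysate of COS7 cells overexpressing human LULL1; score merges per-feature 667 nm fluorescence with signal-to-noise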
# [6] = optical density change of DRC41 E. coli – strain DRC41, OD650, 24 h, E. coli filamentation project, primary screen (AID 1093);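 also: MC1000 strain lacking acrAB efflux and sulA so SOS filamentation is blocked; test concentration not given here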; details: E. coli DRC41 growth, higher = more signal, called active from +8 up or from −8 down
# [7] = probe aLefty2 binding to arrayed compounds – biochemical, biotinylated probe, 635/667 nm fluorescence, primary screen (AID 1094); details: small-molecule microarray, higher = more signal;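 also: score merges spot fluorescence near 667 nm with spot signal-to-noise ratio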
# [8] = tested on: Noggin (protein binding on small-molecule microarray); experiment: small molecules binding Noggin protein – biochemical, 635/667 nm fluorescence, primary screen (AID 1095); details: 635 nm fluorescence, higher = more signal;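 also: score merges 667 nm feature fluorescence with signal to noise over triplicate slides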
# [9] = biological target: Neurogenic locus notch homolog protein 3 (Homo sapiens) (UniProt Q9UM47); experiment: small molecules binding NOTCH3 protein – biochemical, 635/667 nm fluorescence, primary screen (AID 1096); details: small-molecule microarray, 635 nm fluorescence, higher = more signal
# [10] = probe aEGFR binding to arrayed compounds – biochemical, biotinylated probe, 635/667 nm fluorescence, primary screen (AID 1097); details: small-molecule microarray, higher = more signal;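 also: probe is a biotinylated anti-EGFR antibody binding compounds printed on slides; score combines fluorescence near 667 nm and signal to noise of each spot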
# Sequence of Neurogenic locus notch homolog protein 3 (Homo sapiens) (Q9UM47 whole entry, looked up): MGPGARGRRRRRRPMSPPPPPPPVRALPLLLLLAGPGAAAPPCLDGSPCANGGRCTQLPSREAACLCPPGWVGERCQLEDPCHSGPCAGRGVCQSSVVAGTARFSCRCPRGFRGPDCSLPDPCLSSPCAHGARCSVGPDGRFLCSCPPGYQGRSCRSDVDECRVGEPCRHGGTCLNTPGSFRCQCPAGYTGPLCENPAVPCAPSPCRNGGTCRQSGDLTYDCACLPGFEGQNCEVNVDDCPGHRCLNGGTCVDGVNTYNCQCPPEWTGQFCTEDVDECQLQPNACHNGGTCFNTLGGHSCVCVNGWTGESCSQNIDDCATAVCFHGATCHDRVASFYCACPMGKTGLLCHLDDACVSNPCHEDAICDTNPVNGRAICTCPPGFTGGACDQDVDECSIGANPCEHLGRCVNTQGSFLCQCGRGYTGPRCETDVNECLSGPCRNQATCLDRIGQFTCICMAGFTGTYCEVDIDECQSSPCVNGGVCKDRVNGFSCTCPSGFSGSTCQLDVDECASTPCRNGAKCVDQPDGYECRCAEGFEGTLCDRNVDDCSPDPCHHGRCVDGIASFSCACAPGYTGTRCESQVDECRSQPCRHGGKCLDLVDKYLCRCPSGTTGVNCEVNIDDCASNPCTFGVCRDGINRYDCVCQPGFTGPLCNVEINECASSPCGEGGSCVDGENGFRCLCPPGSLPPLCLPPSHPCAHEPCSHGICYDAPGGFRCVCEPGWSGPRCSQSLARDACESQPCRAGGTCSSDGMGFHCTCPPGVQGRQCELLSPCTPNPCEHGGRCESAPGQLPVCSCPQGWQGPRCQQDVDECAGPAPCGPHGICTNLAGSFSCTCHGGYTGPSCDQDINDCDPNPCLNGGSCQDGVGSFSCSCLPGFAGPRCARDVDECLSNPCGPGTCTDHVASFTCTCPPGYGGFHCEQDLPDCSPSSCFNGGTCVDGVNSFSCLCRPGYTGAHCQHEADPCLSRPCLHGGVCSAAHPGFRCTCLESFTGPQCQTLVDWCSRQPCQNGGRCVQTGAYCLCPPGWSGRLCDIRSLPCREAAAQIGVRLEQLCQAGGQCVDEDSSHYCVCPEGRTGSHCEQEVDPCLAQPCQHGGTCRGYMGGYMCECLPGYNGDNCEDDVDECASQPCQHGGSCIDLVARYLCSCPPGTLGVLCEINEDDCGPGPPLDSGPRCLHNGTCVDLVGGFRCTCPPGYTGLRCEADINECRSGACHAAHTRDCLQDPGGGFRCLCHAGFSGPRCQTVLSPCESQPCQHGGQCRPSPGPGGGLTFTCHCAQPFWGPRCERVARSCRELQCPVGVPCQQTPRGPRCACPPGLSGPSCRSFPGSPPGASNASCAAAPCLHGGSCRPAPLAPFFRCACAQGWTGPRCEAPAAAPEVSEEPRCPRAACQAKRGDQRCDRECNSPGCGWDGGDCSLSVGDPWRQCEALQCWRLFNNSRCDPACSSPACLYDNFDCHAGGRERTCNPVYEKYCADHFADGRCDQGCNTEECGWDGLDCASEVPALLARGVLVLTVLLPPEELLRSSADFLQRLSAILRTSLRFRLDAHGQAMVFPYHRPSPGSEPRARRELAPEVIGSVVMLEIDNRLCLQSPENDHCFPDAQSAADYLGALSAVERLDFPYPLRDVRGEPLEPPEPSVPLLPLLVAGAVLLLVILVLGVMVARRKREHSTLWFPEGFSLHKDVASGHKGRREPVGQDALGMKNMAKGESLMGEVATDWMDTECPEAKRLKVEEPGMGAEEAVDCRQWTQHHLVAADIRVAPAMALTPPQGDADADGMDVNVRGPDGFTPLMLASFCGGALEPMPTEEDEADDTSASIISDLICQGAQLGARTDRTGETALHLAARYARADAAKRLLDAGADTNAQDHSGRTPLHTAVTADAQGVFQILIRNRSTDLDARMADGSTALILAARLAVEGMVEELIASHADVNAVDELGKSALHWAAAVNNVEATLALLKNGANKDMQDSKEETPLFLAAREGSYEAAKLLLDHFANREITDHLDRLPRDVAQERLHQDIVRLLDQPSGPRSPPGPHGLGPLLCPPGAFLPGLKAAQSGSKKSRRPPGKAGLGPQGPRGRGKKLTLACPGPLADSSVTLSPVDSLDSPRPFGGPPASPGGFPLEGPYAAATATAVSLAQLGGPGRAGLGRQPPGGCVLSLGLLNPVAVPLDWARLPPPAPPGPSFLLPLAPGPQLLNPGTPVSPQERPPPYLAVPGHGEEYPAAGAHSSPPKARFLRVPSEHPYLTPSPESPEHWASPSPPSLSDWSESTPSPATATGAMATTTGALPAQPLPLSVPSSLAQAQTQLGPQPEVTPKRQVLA
# Sequence of Torsin-1A-interacting protein 2 (Homo sapiens) (Q8NFQ8 whole entry, looked up): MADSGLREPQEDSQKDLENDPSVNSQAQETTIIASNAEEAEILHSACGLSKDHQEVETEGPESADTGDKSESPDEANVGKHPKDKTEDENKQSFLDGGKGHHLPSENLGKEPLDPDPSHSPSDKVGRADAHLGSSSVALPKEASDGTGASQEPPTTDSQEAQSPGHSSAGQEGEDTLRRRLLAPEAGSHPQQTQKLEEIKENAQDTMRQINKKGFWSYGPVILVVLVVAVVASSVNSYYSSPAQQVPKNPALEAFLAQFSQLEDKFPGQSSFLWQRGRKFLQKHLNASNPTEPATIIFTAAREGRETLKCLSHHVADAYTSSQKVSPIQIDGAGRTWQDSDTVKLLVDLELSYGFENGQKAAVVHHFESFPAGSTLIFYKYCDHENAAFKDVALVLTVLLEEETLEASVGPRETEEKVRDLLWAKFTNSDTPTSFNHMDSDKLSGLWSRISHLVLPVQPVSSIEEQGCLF
Structure (SMILES),composite z-score [1],z-score [2],z-score [3],z-score [4],composite z-score [5],z-score [6],composite z-score [7],composite z-score [8],composite z-score [9],composite z-score [10]
CCOC(=O)C[C@H]1[C@H](OC(=O)c2cc3ccccc3oc2=O)[C@@H](NC(=O)c2ccccc2)c2cc(OCCCO)ccc2N1C(=O)c1ccccc1,0.58,0.126 (inactive),-1.64 (inactive),-0.277 (inactive),-0.098,-0.12 (inactive),-0.0422,0.992,0.819,0.223
C=CCN1Cc2ccccc2[C@@H]2OC(c3ccc(OCCCO)cc3)=N[C@]2(CC=C)C1=O,1.57,-0.98 (inactive),-2.8 (inactive),-0.926 (inactive),3.15,0.924 (inactive),0.188,1.84,1.03,0.434
CC(C)C(CO)N1C(=O)[C@@H]2[C@H]3C(=O)OCC=C[C@H]3OC23C=CCN(c2ccc(Cl)cc2)C(=O)[C@@H]13 (stereo not given in full),0.193,0.964 (inactive),0.123 (inactive),1.25 (inactive),-0.0004,0.669 (inactive),-0.246,-1.16,-0.271,-0.068
CC1CC/C=C\[C@H]2OC34C=CCN(Cc5ccccc5)C(=O)[C@H]3N(C(CO)C(C)C)C(=O)[C@@H]4C2C(=O)O1 (stereo not given in full),-0.856,0.0869 (inactive),-0.978 (inactive),0.101 (inactive),0.251,0.154 (inactive),-0.0042,-0.964,-1.1,0.244
Cc1ccc(S[C@]2(C(=O)O)CC(=O)N(C3CCCCC3)[C@@H]2c2ccc(CO)cc2I)cc1,1.5,-0.693 (inactive),-0.472 (inactive),0.253 (inactive),3.35,0.843 (inactive),0.274,-0.0104,0.754,-0.0369
COCC(=C=CC[C@H](O)c1ccc(CO)o1)CCO,1.09,0.6 (inactive),0.0793 (inactive),0.244 (inactive),0.751,-0.349 (inactive),-0.0501,1.04,1.12,-0.0976
[N-]=[N+]=NCc1ccccc1[C@@H]1OC(c2ccc(OCCCO)cc2)=N[C@]1(CCS(=O)(=O)c1ccccc1)C(=O)O,0.627,0.302 (inactive),0.76 (inactive),0.248 (inactive),3.31,0.177 (inactive),0.17,-0.823,0.123,-0.0535
COCCOC(=O)N1C(=O)[C@@]2(c3cc(C#CC4(O)CCCCCC4)ccc31)[C@H](C(=O)Nc1nc3ccccc3s1)[C@H]1C(=O)O[C@H](c3ccccc3)[C@H](c3ccccc3)N1[C@@H]2c1ccc(O)cc1,1.54,0.806 (inactive),0.572 (inactive),1.33 (inactive),2.21,0.0347 (inactive),-0.0022,0.683,1.04,0.0692
O=C1O[C@@H](c2ccccc2)[C@@H](c2ccccc2)N2[C@@H](c3ccc(O)cc3)[C@]3(C(=O)Nc4ccc(C#CCCO)cc43)[C@@H](C(=O)N3CCN(c4ncccn4)CC3)[C@H]12,1.54,2.72 (inactive),2 (inactive),6.45 (inactive),1.04,2.07 (inactive),-0.698,1.74,1.09,-0.257
O=C1[C@H]2C=C(I)[C@H](C[C@@H]2OCCOCCO)[C@@]12CO2,0.582,0.0387 (inactive),-0.342 (inactive),-0.155 (inactive),0.6,-0.935 (inactive),-0.239,0.513,0.733,-0.027
CCOC(=O)C[C@H]1[C@H](OC(=O)c2ccccc2-c2ccccc2)[C@@H](NC(=O)c2ccc3ccccc3c2)c2cc(OCCCO)ccc2N1C(=O)c1ccccc1,0.633,0.393 (inactive),0.379 (inactive),1.98 (inactive),0.683,0.356 (inactive),-0.0916,0.554,0.564,0.342
CCCC=C(CCC)[C@@H](NC(=O)c1cccs1)c1ccc(C(=O)OC)cc1,-1.88,-0.0214 (inactive),0.598 (inactive),-0.0964 (inactive),0.905,-0.0658 (inactive),1.18,0.542,0.587,0.925
COc1cc2c(cc1O)C(c1ccc(CN3CCCC3)cc1)N(Cc1cc3c(cc1Br)OCO3)CC2 (stereo not given),-0.137,-0.312 (inactive),-6.22 (inactive),-1.83 (inactive),0.502,-3.03 (inactive),-0.0576,-0.244,0.313,-0.176
C=C[C@H](C)[C@H](OC(=O)Nc1ccc(SC)cc1)c1ccc(OCCO)cc1,1.31,-3.79 (inactive),-2.34 (inactive),0.375 (inactive),1.53,0.938 (inactive),0.0548,0.415,0.862,-0.15
CC(C)=C1C(=O)C(c2ccccc2)=C2CN3C(=O)N(CCc4ccccc4)C(=O)[C@]3(Cc3ccc(C(F)(F)F)cc3)[C@H]21,-0.555,-0.117 (inactive),1.38 (inactive),0.812 (inactive),2.45,-1.48 (inactive),0.01,-1.08,0.245,-0.139
O=C1O[C@H](c2ccccc2)[C@H](c2ccccc2)N2[C@H]1[C@@H](C(=O)O)[C@]1(C(=O)Nc3ccc(C#CCCO)cc31)[C@H]2c1ccccc1OCCO,1.09,0.642 (inactive),-0.495 (inactive),0.224 (inactive),2.97,0.18 (inactive),-0.13,0.55,0.116,-0.204
CCCC=C(CCC)[C@@H](NC(=O)C(C)(C)C)c1ccc(C(=O)OC)cc1,0.0225,0.647 (inactive),1.51 (inactive),1.68 (inactive),3.12,-0.447 (inactive),0.498,-0.383,0.803,-0.0023
O=c1cccc(-c2ccc([N+](=O)[O-])cc2)o1,1.03,-0.778 (inactive),1.25 (inactive),-0.495 (inactive),0.706,0.188 (inactive),-0.139,1.17,0.375,-0.0644
CCOC(=O)C1=CC[C@@H](c2ccccc2F)N(S(=O)(=O)c2ccc(C)cc2)[C@H]1c1ccccc1,1.12,-0.0047 (inactive),1.29 (inactive),0.151 (inactive),2.72,-0.818 (inactive),-0.0551,0.63,0.812,-0.101
CCCCCN1CC=CC23O[C@@H]4/C=C\CCC(C)OC(=O)C4[C@H]2C(=O)N(C(CO)C(C)C)[C@@H]3C1=O (stereo not given in full),0.0839,-0.646 (inactive),-0.957 (inactive),-1.02 (inactive),2.1,1.5 (inactive),-0.506,-0.087,0.165,-0.14
CN(C)CCCCCCNC(=O)[C@@H]1C[C@@H]2C(=O)N3CCC[C@H]3C(=O)N2[C@@H]1c1cccc(OCCO)c1,1.54,0.108 (inactive),-0.177 (inactive),1.04 (inactive),1.66,-0.395 (inactive),-0.0664,1.54,1.06,0.193
CCOC(=O)C=Cc1cccc(C)c1O,0.23,-19.8 (active),-11.5 (active),-2.54 (inactive),0.236,0.666 (inactive),-0.166,-0.452,-0.0138,-0.099
COCCOC(=O)N1C(=O)[C@@]2(c3ccccc31)[C@H](C(=O)NC[C@H](O)c1ccccc1)[C@H]1C(=O)O[C@H](c3ccccc3)[C@H](c3ccccc3)N1[C@@H]2c1ccc(O)cc1,1.53,0.787 (inactive),0.259 (inactive),2.83 (inactive),3.01,1.14 (inactive),-0.109,0.915,1.05,0.569
COC(=O)[C@@]1(Cc2ccc(OC)cc2)[C@H]2c3cc(C(=O)N(C)C)n(Cc4ccc(OC(F)(F)F)cc4)c3C[C@H]2CN1C(=O)c1ccccc1,-0.708,0.461 (inactive),1.08 (inactive),0.649 (inactive),3.39,-1.08 (inactive),0.106,-0.588,-0.354,0.0139
CCCCCCc1nc(Cc2cc(OC)c(OC)c(OC)c2)cc2c1[Si](C(C)C)(C(C)C)OC2,-0.114,0.654 (inactive),-0.0595 (inactive),0.0907 (inactive),-0.233,-0.527 (inactive),-0.0985,0.158,-0.0693,-0.232
NCCCCCCNC(=O)[C@@H]1C[C@@H]2C(=O)N[C@@H](CCCCN)C(=O)N2[C@@H]1c1ccc(O)cc1,1.44,-0.171 (inactive),0.142 (inactive),-1.38 (inactive),2.47,0.445 (inactive),0.362,0.367,0.549,0.217
COCCOC(=O)N1C(=O)[C@@]2(c3ccccc31)[C@H](c1ccc(O)cc1)N1[C@H](c3ccccc3)[C@H](c3ccccc3)OC(=O)[C@H]1[C@@H]2C(=O)N1CCN(c2ncccn2)CC1,1.55,0.42 (inactive),1.17 (inactive),1.84 (inactive),2.78,1.05 (inactive),0.0669,1.13,0.855,0.0334
COC(=O)[C@@]1(Cc2ccc(F)cc2)[C@H]2c3cc(C(=O)N4CCCC4)n(Cc4ccc(C)c(F)c4F)c3C[C@H]2CN1C(=O)c1ccccc1,-1.69,0.0074 (inactive),-0.0098 (inactive),0.378 (inactive),0.919,-0.477 (inactive),0.136,-0.849,-0.338,-0.111
COCCOC(=O)N1C(=O)[C@@]2(c3cc(C#CCNC(N)=O)ccc31)[C@H](C(N)=O)[C@H]1C(=O)O[C@H](c3ccccc3)[C@H](c3ccccc3)N1[C@@H]2c1ccccc1OCCO,1.47,1 (inactive),0.346 (inactive),1.91 (inactive),2.07,-0.658 (inactive),0.0389,0.506,1.08,-0.071
